# The full ranking holds about 2,900 compounds; the median of “NF-kB SEAP reporter activity, fold change vs agonist alone” is about 0.99, and the highest 2% start at about 2.6. The entries come from a sample that favours the highest values as a whole.
# Legend:
# [1] = tested on: RAW-Dual; assay: NF-kB SEAP reporter activity, fold change vs agonist alone; higher = enhanced NF-kB activity
# Summary of the method: (§1)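 Cytotoxic wells were those whose IncuCyte confluency was below 70% of agonist controls in both mask sets. The cells were RAW-Dual macrophages at 50,000 cells/well in DMEM on 384-well plates, dosed with 50 nL of library stock by pin tool, stimulated with a PRR agonist 1 h later, and kept at 37 °C, 5% CO2 for 20 hours. IRF and NF-κB reporter activity, as fold change over agonist-alone wells, came from supernatant read by QuantiLuc luminescence and QuantiBlue absorbance, respectively.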
# [2] = tested on: RAW-Dual; assay: NF-kB SEAP reporter activity, fold change vs agonist alone; cytotoxicity flag (confluency mask): not cytotoxic; higher = enhanced NF-kB activity
# Summary of the method: as §1
# [3] = tested on: RAW-Dual; assay: NF-kB SEAP reporter activity, fold change vs agonist alone; cytotoxicity flag (confluency mask): cytotoxic (confluency <70% of control); higher = enhanced NF-kB activity
# Summary of the method: as §1
# [4] = library stock concentration (final ~1000-fold dilution): 10 mM, cytotoxicity flag (confluency mask): not cytotoxic, agonist: Imiquimod (TLR7) […]
# [5] = library stock concentration (final ~1000-fold dilution): 10 mM, cytotoxicity flag (confluency mask): not cytotoxic, agonist: MPLA (TLR4) […]
# [6] = agonist: ODN 1826 (TLR9) 0.5 ug/mL
# [7] = agonist: Pam2CSK4 (TLR2/6) 0.1 ug/mL
# [8] = agonist: Pam3CSK4 (TLR2/1) 0.1 ug/mL
# [9] = library stock concentration (final ~1000-fold dilution): 2 mM, cytotoxicity flag (confluency mask): not cytotoxic, agonist: Imiquimod (TLR7) […]
# [10] = library stock concentration (final ~1000-fold dilution): 2 mM, cytotoxicity flag (confluency mask): not cytotoxic, agonist: MPLA (TLR4) […]
smiles,measurement,setting,value
COC1CC2CCC(C)C(O)(O2)C(=O)C(=O)N2CCCCC2C(=O)OC(C(C)CC2CCC(O)C(OC)C2)CC(=O)C(C)C=C(C)C(O)C(OC)C(=O)C(C)CC(C)C=CC=CC=C1C (stereo not drawn),NF-kB SEAP reporter activity,[1]; [4],1.44
same,NF-kB SEAP reporter activity,[1]; [5],1.5
same,NF-kB SEAP reporter activity,"[1]; library stock concentration (final ~1000-fold dilution): .1 mM, cytotoxicity flag (confluency mask): not cytotoxic, agonist: Imiquimod (TLR7) […]",1.35
same,NF-kB SEAP reporter activity,"[1]; library stock concentration (final ~1000-fold dilution): .1 mM, cytotoxicity flag (confluency mask): not cytotoxic, agonist: MPLA (TLR4) […]",1.19
COC1CC2CCC(C)C(O)(O2)C(=O)C(=O)N2CCCCC2C(=O)OC(C(C)CC2CCC(OCCO)C(OC)C2)CC(=O)C(C)C=C(C)C(O)C(OC)C(=O)C(C)CC(C)C=CC=CC=C1C (stereo not drawn),NF-kB SEAP reporter activity,[1]; [4],1.77
same,NF-kB SEAP reporter activity,[1]; [5],1.92
COC1CC2CCC(C)C(O)(O2)C(=O)C(=O)N2CCCCC2C(=O)OC(C(C)CC2CCC(OC(=O)C(C)(CO)CO)C(OC)C2)CC(=O)C(C)C=C(C)C(O)C(OC)C(=O)C(C)CC(C)C=CC=CC=C1C (stereo not drawn) (library stock concentration (final ~1000-fold dilution): 10 mM),NF-kB SEAP reporter activity,[2]; agonist: LPS (TLR4) 0.1 ug/mL,3.85
same,NF-kB SEAP reporter activity,[2]; [6],3.11
same,NF-kB SEAP reporter activity,[2]; [7],1.33
same,NF-kB SEAP reporter activity,[2]; [8],2.09
COC1CC2CCC(C)C(O)(O2)C(=O)C(=O)N2CCCCC2C(=O)OC(C(C)CC2CCC(OC(=O)C(C)(CO)CO)C(OC)C2)CC(=O)C(C)C=C(C)C(O)C(OC)C(=O)C(C)CC(C)C=CC=CC=C1C (stereo not drawn),NF-kB SEAP reporter activity,[1]; [4],2.36
same,NF-kB SEAP reporter activity,[1]; [5],2.41
NS(=O)(=O)c1ccccc1 (library stock concentration (final ~1000-fold dilution): 10 mM),NF-kB SEAP reporter activity,[2]; agonist: LPS (TLR4) 0.1 ug/mL,1.04
same,NF-kB SEAP reporter activity,[2]; [6],0.987
same,NF-kB SEAP reporter activity,[2]; [7],1.07
same,NF-kB SEAP reporter activity,[2]; [8],0.771
NS(=O)(=O)c1ccccc1,NF-kB SEAP reporter activity,[1]; [5],1.11
C=CC1CN2CCC1CC2C(O)c1ccnc2ccc(OC)cc12.C=CC1CN2CCC1CC2C(O)c1ccnc2ccc(OC)cc12.O.O.O=S(=O)(O)O (stereo not drawn),NF-kB SEAP reporter activity,[1]; [4],1.06
same,NF-kB SEAP reporter activity,[1]; [5],0.931
C=CC1CN2CCC1CC2C(O)c1ccnc2ccc(OC)cc12.C=CC1CN2CCC1CC2C(O)c1ccnc2ccc(OC)cc12.O.O.O=S(=O)(O)O (stereo not drawn) (library stock concentration (final ~1000-fold dilution): 10 mM),NF-kB SEAP reporter activity,[2]; agonist: LPS (TLR4) 0.1 ug/mL,1.16
same,NF-kB SEAP reporter activity,[2]; [6],0.531
same,NF-kB SEAP reporter activity,[2]; [7],1.35
same,NF-kB SEAP reporter activity,[2]; [8],1.05
CN(C)Cc1ccc(S(=O)(=O)n2ccc(/C=C/C(=O)NO)c2)cc1 (library stock concentration (final ~1000-fold dilution): 10 mM),NF-kB SEAP reporter activity,[2]; agonist: LPS (TLR4) 0.1 ug/mL,4.18
same,NF-kB SEAP reporter activity,[2]; [6],0.95
same,NF-kB SEAP reporter activity,[2]; [7],1.03
same,NF-kB SEAP reporter activity,[2]; [8],0.94
CN(C)Cc1ccc(S(=O)(=O)n2ccc(/C=C/C(=O)NO)c2)cc1,NF-kB SEAP reporter activity,[1]; [4],1.01
same,NF-kB SEAP reporter activity,[1]; [5],0.905
CC1(Cn2ccnn2)C(C(=O)O)N2C(=O)CC2S1(=O)=O (stereo not drawn) (library stock concentration (final ~1000-fold dilution): 10 mM),NF-kB SEAP reporter activity,[2]; agonist: LPS (TLR4) 0.1 ug/mL,0.971
same,NF-kB SEAP reporter activity,[2]; [6],1.03
same,NF-kB SEAP reporter activity,[2]; [7],0.946
same,NF-kB SEAP reporter activity,[2]; [8],1.06
CC1(Cn2ccnn2)C(C(=O)O)N2C(=O)CC2S1(=O)=O (stereo not drawn),NF-kB SEAP reporter activity,[1]; [4],1.06
same,NF-kB SEAP reporter activity,[1]; [5],0.964
CC(C)Nc1cc(-c2c[nH]c(C(=O)NC(CO)c3cccc(Cl)c3)c2)c(Cl)cn1 (stereo not drawn) (library stock concentration (final ~1000-fold dilution): 10 mM),NF-kB SEAP reporter activity,[2]; agonist: LPS (TLR4) 0.1 ug/mL,0.201
same,NF-kB SEAP reporter activity,[2]; [6],0.189
same,NF-kB SEAP reporter activity,[2]; [7],0.0811
same,NF-kB SEAP reporter activity,[2]; [8],0.114
CC(C)Nc1cc(-c2c[nH]c(C(=O)NC(CO)c3cccc(Cl)c3)c2)c(Cl)cn1 (stereo not drawn),NF-kB SEAP reporter activity,[1]; [4],0.128
same,NF-kB SEAP reporter activity,[1]; [5],0.246
CC#Cc1cncc(-c2ccc3c(c2)C2(N=C(C)C(N)=N2)C2(CCC(OC)CC2)C3)c1 (stereo not drawn) (library stock concentration (final ~1000-fold dilution): 10 mM),NF-kB SEAP reporter activity,[2]; agonist: LPS (TLR4) 0.1 ug/mL,1.15
same,NF-kB SEAP reporter activity,[2]; [6],0.723
same,NF-kB SEAP reporter activity,[2]; [7],0.809
same,NF-kB SEAP reporter activity,[2]; [8],0.972
CC#Cc1cncc(-c2ccc3c(c2)C2(N=C(C)C(N)=N2)C2(CCC(OC)CC2)C3)c1 (stereo not drawn),NF-kB SEAP reporter activity,[1]; [4],1.18
same,NF-kB SEAP reporter activity,[1]; [5],1.01
COc1cc(N2CCC(N3CCN(C)CC3)CC2)ccc1Nc1ncc(Cl)c(Nc2ccccc2P(C)(C)=O)n1 (library stock concentration (final ~1000-fold dilution): 2 mM),NF-kB SEAP reporter activity,[2]; agonist: LPS (TLR4) 0.1 ug/mL,2.66
same,NF-kB SEAP reporter activity,[2]; [6],1.27
same,NF-kB SEAP reporter activity,[2]; [7],1.28
same,NF-kB SEAP reporter activity,[2]; [8],1.66
C=CC(=O)Nc1cccc(Oc2nc(Nc3ccc(N4CCN(C)CC4)cc3OC)ncc2Cl)c1 (library stock concentration (final ~1000-fold dilution): 10 mM),NF-kB SEAP reporter activity,[2]; agonist: LPS (TLR4) 0.1 ug/mL,0.915
same,NF-kB SEAP reporter activity,[2]; [6],0.863
same,NF-kB SEAP reporter activity,[2]; [7],0.802
same,NF-kB SEAP reporter activity,[2]; [8],0.684
COc1cc(N2CCC(N3CCN(C)CC3)CC2)ccc1Nc1ncc(Cl)c(Nc2ccccc2S(=O)(=O)C(C)C)n1 (library stock concentration (final ~1000-fold dilution): 2 mM),NF-kB SEAP reporter activity,[2]; agonist: LPS (TLR4) 0.1 ug/mL,1.66
same,NF-kB SEAP reporter activity,[2]; [6],0.603
same,NF-kB SEAP reporter activity,[2]; [7],0.757
same,NF-kB SEAP reporter activity,[2]; [8],1.2
Cc1cc(Nc2ncc(Cl)c(Nc3ccccc3S(=O)(=O)C(C)C)n2)c(OC(C)C)cc1C1CCNCC1,NF-kB SEAP reporter activity,"[1]; library stock concentration (final ~1000-fold dilution): 10 mM, cytotoxicity flag (confluency mask): cytotoxic (confluency <70% of control), agonist: Imiquimod (TLR7) […]",2.07
same,NF-kB SEAP reporter activity,"[1]; library stock concentration (final ~1000-fold dilution): 10 mM, cytotoxicity flag (confluency mask): cytotoxic (confluency <70% of control), agonist: MPLA (TLR4) […]",0.569
COc1cc(N2CCC(N(C)C)CC2)ccc1Nc1ncc(Cl)c(Nc2ccccc2P(C)(C)=O)n1,NF-kB SEAP reporter activity,[1]; [4],1.64
same,NF-kB SEAP reporter activity,[1]; [5],2.05
COc1cc(N2CCC(N3CCN(C)CC3)CC2)ccc1Nc1ncnc(Nc2ccccc2S(=O)(=O)C(C)C)n1 (library stock concentration (final ~1000-fold dilution): 10 mM),NF-kB SEAP reporter activity,[2]; agonist: LPS (TLR4) 0.1 ug/mL,5.53
same,NF-kB SEAP reporter activity,[2]; [6],0.961
same,NF-kB SEAP reporter activity,[2]; [7],0.718
same,NF-kB SEAP reporter activity,[2]; [8],1.04
COc1cc(N2CCC(N3CCN(C)CC3)CC2)ccc1Nc1ncc(Cl)c(Nc2ccccc2P(C)(C)=O)n1,NF-kB SEAP reporter activity,[1]; [9],1.15
same,NF-kB SEAP reporter activity,[1]; [10],1.26
COc1cc(N2CCC(N(C)C)CC2)ccc1Nc1ncc(Cl)c(Nc2ccccc2P(C)(C)=O)n1 (library stock concentration (final ~1000-fold dilution): 10 mM),NF-kB SEAP reporter activity,[2]; agonist: LPS (TLR4) 0.1 ug/mL,1.87
same,NF-kB SEAP reporter activity,[2]; [6],1.64
same,NF-kB SEAP reporter activity,[2]; [7],1.03
same,NF-kB SEAP reporter activity,[2]; [8],1.46
COc1cc(N2CCC(N3CCN(C)CC3)CC2)ccc1Nc1ncnc(Nc2ccccc2S(=O)(=O)C(C)C)n1,NF-kB SEAP reporter activity,[1]; [4],0.945
same,NF-kB SEAP reporter activity,[1]; [5],1.14
Cc1cc(Nc2ncc(Cl)c(Nc3ccccc3S(=O)(=O)C(C)C)n2)c(OC(C)C)cc1C1CCNCC1 (library stock concentration (final ~1000-fold dilution): 10 mM),NF-kB SEAP reporter activity,[3]; agonist: LPS (TLR4) 0.1 ug/mL,0.198
same,NF-kB SEAP reporter activity,[3]; [6],0.674
same,NF-kB SEAP reporter activity,[3]; [7],0.845
same,NF-kB SEAP reporter activity,[3]; [8],0.455
COc1cc(N2CCC(N3CCN(C)CC3)CC2)ccc1Nc1ncc(Cl)c(Nc2ccccc2S(=O)(=O)C(C)C)n1,NF-kB SEAP reporter activity,[1]; [9],1.28
same,NF-kB SEAP reporter activity,[1]; [10],0.939
C=CC(=O)Nc1cccc(Oc2nc(Nc3ccc(N4CCN(C)CC4)cc3OC)ncc2Cl)c1,NF-kB SEAP reporter activity,[1]; [4],0.931
same,NF-kB SEAP reporter activity,[1]; [5],0.977
